Bioassay records from PubChem.
BoNT A protease: BoNT A light chain protease inhibition; multiplex microsphere protease substrate cleavage, flow cytometry; inhibition, % at 10 µM; 0.17% of 360,000 active
Bead autofluor: counter-screen for toxin protease inhibitors: compound fluorescence; compound autofluorescence counterscreen, microsphere flow cytometry; stronger effect = higher value; AID 624483; 3.1% of 360,000 active; fluorescence intensity (concentration not given with the values); in the data active means fluorescence intensity above about 16000; inconclusive means no clear call, values can overlap the other calls
Anthrax LF inh2: inhibitors of Bacillus anthracis lethal factor protease. 0.12% of 360,000 active. inhibition, % at 10 µM. multiplex microsphere protease cleavage assay, LF
Target sequence (P15917 whole entry, looked up): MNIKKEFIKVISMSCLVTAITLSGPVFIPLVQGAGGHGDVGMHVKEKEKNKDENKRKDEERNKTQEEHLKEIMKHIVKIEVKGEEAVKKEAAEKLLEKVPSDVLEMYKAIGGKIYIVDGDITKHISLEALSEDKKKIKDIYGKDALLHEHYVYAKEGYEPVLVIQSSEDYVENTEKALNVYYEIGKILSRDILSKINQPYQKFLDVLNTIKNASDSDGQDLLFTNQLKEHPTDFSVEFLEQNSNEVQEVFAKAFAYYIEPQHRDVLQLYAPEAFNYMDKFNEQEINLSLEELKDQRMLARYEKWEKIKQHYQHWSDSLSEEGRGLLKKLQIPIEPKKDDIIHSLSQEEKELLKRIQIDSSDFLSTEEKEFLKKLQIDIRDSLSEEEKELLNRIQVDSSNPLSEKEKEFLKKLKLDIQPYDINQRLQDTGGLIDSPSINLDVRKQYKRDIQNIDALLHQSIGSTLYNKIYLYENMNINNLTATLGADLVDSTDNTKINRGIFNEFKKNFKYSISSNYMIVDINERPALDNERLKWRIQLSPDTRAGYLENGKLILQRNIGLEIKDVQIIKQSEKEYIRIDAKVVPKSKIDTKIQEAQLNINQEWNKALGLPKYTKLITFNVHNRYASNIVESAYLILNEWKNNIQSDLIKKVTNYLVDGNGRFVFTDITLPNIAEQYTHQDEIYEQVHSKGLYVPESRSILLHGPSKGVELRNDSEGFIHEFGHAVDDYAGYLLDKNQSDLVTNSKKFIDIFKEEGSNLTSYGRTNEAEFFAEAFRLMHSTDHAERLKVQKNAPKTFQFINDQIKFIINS
BoNT F protease: inhibitors of Botulinum neurotoxin F light chain protease; inhibition, % at 10 µM; 0.22% of 360,000 active; AID 588497; Multiplex microsphere protease cleavage assay, flow cytometry; in the data active means inhibition above about 35%, passing the limit was not always enough; inconclusive means no clear call, values can overlap the other calls
A number is an active result; - = inactive; ? = inconclusive. The list is not random: actives were taken first. Their share in the collection is about 3.5%. Unless noted, no stated cut-off is given here; in the data, active means inhibition above about 30%; inconclusive means no clear call, values can overlap the other calls; inactive means below that.

SMILES	BoNT A protease	Bead autofluor	Anthrax LF inh2	BoNT F protease
COc1ccccc1N1CCN(C(=O)C2C3C=CC4(CN(Cc5ccccc5Cl)C(=O)C24)O3)CC1 (configuration not stated)	-	20591	-	-
COc1ccc(OCCOC(=O)c2cccc(-n3cnnn3)c2)cc1	-	20878	-	-
CC(=O)Nc1nonc1NC(=O)CSc1nc2ccccc2o1	-	22359	-	-
CNc1ncnc2c1ncn2[C@H]1CN(CCOC)C[C@@H](CO)O1	-	-	-	-
Cc1nn(CCc2n[nH]c(=S)n2C2CCCCC2)c(C)c1Br	-	26154	-	-
CC(C(=O)NC1CCCC1)N1CCN(Cc2ccccc2)CC1 (configuration not stated)	-	-	-	-
Clc1ccc(Cl)c(-c2nn3c(COc4ccccc4)nnc3s2)c1	-	-	-	-
Cc1cc(C)cc(NC(=O)N2CCC(c3nc4ccccc4o3)CC2)c1	-	20562	-	-
Cc1cc(Br)cn2c(Cc3cccc(F)c3)c(-c3ccc(Cl)cc3)nc12	-	-	-	-
CCOC1CCCc2oc(-c3ccsc3)c(-c3cnc(OC)nc3)c21 (configuration not stated)	-	-	-	-
CSc1ccccc1N1CCN(C(=O)Nc2ccc3c(c2)NC(=O)CO3)CC1	?	21233	-	-
CCCCN1C(=O)c2ccccc2C1C(=O)NC1CCCC1 (configuration not stated)	-	22700	-	-
CCCc1ccc(C(=O)N2CCN(c3ccccc3OCC)CC2)cc1	-	25022	-	-
COc1ccc(C(=O)N2CCN(Cc3cc(OC)c(O)c(OC)c3)CC2)cc1OC	-	-	-	-
Cc1ccc(C(C#N)N2CCOCC2)cc1 (configuration not stated)	-	22170	-	-
O=C(Nc1ccc(-c2nc3ccccc3o2)cc1)c1ccc2c(c1)OCO2	-	16511	-	-
O=C(N/N=C/c1ccc(N2CCOCC2)o1)c1ccccc1[N+](=O)[O-]	-	-	-	-
O=C(NCc1ccc2c(c1)OCO2)c1ccc2c(c1)OCO2	-	-	-	-
Cc1cn([C@H]2C[C@H](O)[C@@H](/C=C/C(=O)N3CCN(Cc4ccc(F)cc4)CC3)O2)c(=O)[nH]c1=O	-	-	-	-
CCN1C(=O)/C(=C2/C=CC=CN2C)SC1=S	-	23187	-	-
Cc1ccc(Cn2ccc(NC(=O)c3cc(-c4cccs4)on3)n2)cc1	-	25079	-	-
Cc1ccc(Nc2nc3c([nH]2)c(=O)n(C)c(=O)n3C)cc1	-	20196	-	-
CN(CCCn1ccc(NC(=O)OCc2ccccc2)nc1=O)CCc1ccccn1	-	-	-	-
Cc1cc(NC(=O)c2cccc(Cl)c2)n[nH]1	-	-	-	-
COc1cc(/C=C(\CCC(=O)O)c2nc3ccccc3s2)ccc1OCC(=O)Nc1c(Cl)cccc1Cl	-	?	-	-
SMILES	BoNT A protease	Bead autofluor	Anthrax LF inh2	BoNT F protease
NC(=O)c1nn(-c2ccccc2)c(=O)cc1O	-	22915	-	-
COc1ccc(NC(=O)CN2C(=O)C(C)Oc3ccccc32)cc1 (configuration not stated)	-	23500	-	-
c1ccc(-c2oc3ncnc(NCCCN4CCOCC4)c3c2-c2ccccc2)cc1	-	26085	-	-
CCC1(C)Cc2c(sc3nn[nH]c(=O)c23)CO1 (configuration not stated)	-	16707	-	-
COc1ccc(-c2cc(C(=O)O)c(C)o2)cc1OC	-	20243	-	-
COc1ccc(C(=O)N2CCC(C)(C(=O)O)C2)cc1OC (configuration not stated)	-	-	-	-
O=C(Nc1nc(-c2ccccc2Cl)cs1)c1cccnc1	-	20683	-	-
CCCc1cc(=O)n2[nH]c(-c3ccco3)nc2n1	-	23273	-	-
Cc1cccc(N2CCN(S(=O)(=O)c3c(C)[nH]c(=O)[nH]c3=O)CC2)c1C	?	-	-	-
O=c1[nH]c2ccsc2c(=O)n1-c1ccc(F)c(Cl)c1	?	17764	-	-
O=C(COc1ccccc1F)NC1CCN(Cc2ccccc2)CC1	-	20185	-	-
Cc1ccc(-c2nc(C#N)c(NCCN3CCCCC3)o2)cc1	?	22423	-	-
O=C(c1ccco1)N(CCC(c1ccccc1)c1ccco1)Cc1ccc(F)cc1 (configuration not stated)	-	16623	-	-
Cc1ccc(NC(=O)c2ccc(Cl)c(S(=O)(=O)Nc3c(C)n(C)n(-c4ccccc4)c3=O)c2)cc1Cl	-	-	-	-
C=CCNC(=S)N/N=C1\CCS(=O)(=O)c2ccccc21	-	-	-	-
Cc1c(Cl)cccc1N=C1NC(=O)CS1	-	-	-	-
COC(=O)c1c(NC(=O)c2cnccn2)sc2c1CCC2	-	-	-	-
O=C(COc1ccc(Br)cc1)NCCCN1CCCC1=O	-	-	-	-
COc1ccc(-c2nc(C#N)c(NCc3ccccc3Cl)o2)cc1	?	20055	-	-
O=C(Nc1ccc(Br)cc1F)c1nc[nH]c1C(=O)N1CCc2ccccc2C1	-	-	-	-
Nc1ncnc2c1ncn2[C@@H]1O[C@H](CNC(=O)OC[C@@H](N)Cc2ccccc2)[C@@H](O)[C@H]1O	-	-	-	-
Cc1cccc(CN2[C@H](COCc3ccccc3)C=CS2(=O)=O)c1	-	-	-	-
Cc1cccc(NC(=O)c2cc(NC(=O)CCCC(=O)O)ccc2Cl)n1	-	23857	-	-
COc1ccccc1N1CCN(S(=O)(=O)c2cccs2)CC1	-	-	-	-
CN(C(=O)c1cccc(NC(=O)Cc2cccc(NC(=O)C3CCCN(C(=O)C4CCCCC4)C3)c2)c1)C1CC1 (configuration not stated)	-	-	-	-
SMILES	BoNT A protease	Bead autofluor	Anthrax LF inh2	BoNT F protease
O=C(NCCc1ccncc1)c1ccccc1F	-	21712	-	-
COc1ccc(CNC(=O)COc2ccc([N+](=O)[O-])cc2)cc1	-	19432	-	-
O=C(NCCc1ccc(F)cc1)c1cccc2c1C(=O)c1ccc(N3CCC(Cc4ccccc4)CC3)cc1S2(=O)=O	-	-	40.7	-
O=C1CC(N(Cc2ccc3c(c2)OCO3)C(=O)Nc2ccc(F)cc2)C(=O)N1c1ccccc1 (configuration not stated)	?	23094	-	-
CCNC(=S)N/N=C/c1ccc(OCC(=O)Nc2ccc(OC)cc2)c(OC)c1	-	-	-	-
CCc1nnc(NC(=O)c2ccc(COc3ccccc3)o2)s1	-	17254	-	-
CCCC(=O)Nc1nn(CCC)c2nc3ccccc3cc12	-	21458	-	-
O=C(O)CCn1c(SCCOc2ccccc2F)nc2ccccc21	-	-	-	?
O=C(NCCc1ccncc1)C(F)(F)F	-	24347	-	-
C=C1CC(Cn2cc(Br)c(=O)[nH]c2=O)(c2ccc(-c3ccccc3)cc2)OC1=O (configuration not stated)	-	-	-	-
CCc1cc2c(=O)c(-c3nc4ccccc4n3C)c(COCC(=O)O)oc2cc1OC(=O)C(C)(C)C	-	17668	-	-
Cc1c(NC(=O)c2c(F)c(F)c(F)c(F)c2F)c(=O)n(-c2ccccc2)n1C	-	-	-	-
Cn1c2c(c3ccccc31)CCN(CCCCN1CCN(c3ccccc3)CC1)C2=O	-	-	-	-
CC(=O)c1cccc(NC(=O)CCN2C(=O)C3C4CCC(C4)C3C2=O)c1 (configuration not stated)	-	?	-	-
